AHR activator = human AHR activation; P35869; AHR-responsive luciferase reporter cells, luminescence; activation, % at 5 µM; actives 2.5% (n = 320,000); AID 2796; in the data active = activation above about 47%;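 note: 0% = vehicle wells and 100% = reference agonist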
Target sequence (P35869 whole entry, looked up): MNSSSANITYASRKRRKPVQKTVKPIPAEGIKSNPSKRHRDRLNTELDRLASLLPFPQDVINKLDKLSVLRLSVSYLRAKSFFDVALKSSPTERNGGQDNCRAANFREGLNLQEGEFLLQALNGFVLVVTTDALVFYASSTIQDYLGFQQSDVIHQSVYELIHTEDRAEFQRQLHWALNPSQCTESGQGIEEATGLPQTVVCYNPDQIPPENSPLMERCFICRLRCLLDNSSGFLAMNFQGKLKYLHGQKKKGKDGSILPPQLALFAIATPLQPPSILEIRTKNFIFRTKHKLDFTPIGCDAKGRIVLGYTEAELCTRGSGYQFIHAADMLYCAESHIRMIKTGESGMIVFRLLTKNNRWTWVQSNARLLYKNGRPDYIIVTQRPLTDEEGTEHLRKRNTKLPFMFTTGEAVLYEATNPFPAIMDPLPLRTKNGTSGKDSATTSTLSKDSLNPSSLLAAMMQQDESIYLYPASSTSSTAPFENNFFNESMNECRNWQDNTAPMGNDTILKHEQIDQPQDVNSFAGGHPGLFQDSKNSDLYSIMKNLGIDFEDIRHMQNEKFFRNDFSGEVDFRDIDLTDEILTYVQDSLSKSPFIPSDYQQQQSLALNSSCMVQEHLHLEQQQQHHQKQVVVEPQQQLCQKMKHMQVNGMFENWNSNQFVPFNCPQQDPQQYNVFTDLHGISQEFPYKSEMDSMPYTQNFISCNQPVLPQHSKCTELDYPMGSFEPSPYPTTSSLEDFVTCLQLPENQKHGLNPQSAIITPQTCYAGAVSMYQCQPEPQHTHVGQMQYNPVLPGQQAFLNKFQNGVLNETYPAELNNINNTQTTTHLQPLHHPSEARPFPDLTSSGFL
DAX1 inh-1 = blocks DAX1 repression of SF-1 activated StAR promoter | inhibition, % at 6.8 µM | HEK293T StAR-luciferase reporter, SF-1/DAX-1 repression relief | actives 1.1% (n = 370,000);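 active = inhibition above the mean over all tested compounds plus 3 SD, cut at about 3.6% in these data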;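 note: 0% = DAX-1 cells with DMSO and 100% = cells lacking DAX-1 with DMSO; higher inhibition means more luminescence from relief of DAX-1 repression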
hcDAF12 agonist = activates DAF-12 receptor from parasite H. contortus | HEK293 hcDAF-12 lit1-tk-luc reporter, luminescence; 0% DMSO, 100% Δ7-dafachronic acid | activation, % at 6.8 µM | actives 1.4% (n = 370,000) | AID 652067;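 active = activation above the mean of all tested compounds plus 3 SD, cut at about 5.5% in these data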;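 note: 100% = response to 3 µM Δ7-dafachronic acid high control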
hgDAF12 agonist = activates the H. glycines DAF-12 receptor ligand-binding domain; HEK293 GAL4-hgDAF12 UAS-luciferase reporter, agonist luminescence; normalized to butyrate control; activation, % at 6.8 µM; actives 1.8% (n = 370,000); AID 687014;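 active = activation above a cutoff set at the mean of all screened compounds plus 3 SD, cut at about 10% in these data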;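 note: 0% = DMSO wells and 100% = sodium butyrate wells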
ssDAF12 agonist = S. stercoralis DAF-12 activation, primary screen. AID 652126. HEK293 ssDAF-12/GRIP1 lit1-tk-luc reporter, luminescence; % of 3 µM dafachronic acid response. activation, % at 6.8 µM. actives 1% (n = 370,000);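 active = activation above the mean over all tested compounds plus 3 SD, cut at about 0.9% in these data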;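 note: 0% = DMSO-only wells and 100% = 3 µM delta7-dafachronic acid wells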
DAX1 inh-2 = NR0B1 (DAX1) inhibition; HEK293 Gal4-DAX1 luciferase reporter, luminescence; inhibition, % at 6.75 µM; actives 0.99% (n = 340,000); P51843;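 active = inhibition above the mean over all tested compounds plus 3 SD, cut at about 4.2% in these data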;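 note: 0% = DAX1-transfected cells with DMSO and 100% = empty-vector control cells with DMSO; inhibition shows as a rise in luminescence from relieved DAX1 repression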
* = called active by the depositor; · = no result given. An excerpt weighted towards active compounds, which were near 5.7% of everything screened.

SMILES | AHR activator | DAX1 inh-1 | hcDAF12 agonist | hgDAF12 agonist | ssDAF12 agonist | DAX1 inh-2
CC(C)(CSc1nncn1N)NS(=O)(=O)c1ccc(Cl)cc1 | -1 | 0 | -1 | -1 | -1 | 2
O=C(Nc1nc2ccc(S(=O)(=O)N3CCCC3)cc2s1)c1cccs1 | 11 | -1 | -2 | 2 | -1 | 0
COc1ccc(/C(C)=N/NC(=O)CNC(=O)C(c2ccccc2)c2ccccc2)c(OC)c1 | -3 | -2 | 1 | 0 | -2 | 0
COCCNC(=S)N1CCN(Cc2cccc(OC)c2)CC1 | 0 | 0 | -1 | -1 | -2 | 1
COc1ccc(C(=O)CC(=O)c2ccccc2O)cc1OC | -2 | 0 | 0 | 1 | -1 | 2
COc1ccc(S(=O)(=O)N2CCCCC2)cc1NC(=O)CN1C(=O)NC(C)(C2CC2)C1=O (configuration not stated) | 0 | 0 | -1 | -1 | -1 | 0
CC(C)C[C@H]1COc2cc(N3CCSCC3)ccc2S(=O)(=O)N1C | · | -1 | 0 | -1 | -1 | ·
Nc1nc2c(ccc3ccccc32)s1 | 6 | 0 | 3 | 1 | 0 | 4.9*
CC(C)N1CCC1(C)C(=O)Nc1cc(-c2ccccc2)nn1C (configuration not stated) | · | 0 | 0 | 4 | -1 | ·
Cc1ccc(/C=N/NC(=O)c2cccc3ccccc23)o1 | 8 | 0 | -1 | -1 | -1 | -1
Cn1c(=O)c2c(nc(N3CCOCC3)n2C/C=C/c2ccccc2)n(C)c1=O | -1 | -1 | -2 | 0 | -1 | ·
CCNC(=S)N1CCN(CCN2C(=O)c3cccc4cccc(c34)C2=O)CC1 | -2 | -1 | -1 | -2 | -2 | 0
CCCn1nnc(NC(=O)c2cc(Br)ccc2OC)n1 | 2 | 0 | -1 | 1 | 1.1* | 1
Cc1ccccc1-c1nnc(SCC(=O)N2CCCC2)o1 | 4 | 1 | 1 | 11* | 0 | 0
O=C(Nc1ccc(N2CCOCC2)cc1N1CCOCC1)c1cccs1 | 0 | -1 | 0 | -1 | -1 | 1
N#CC1(NC(=O)CSc2nc3ccccc3s2)CCCCC1 | 8 | 1 | -1 | 1 | 0 | 0
CC1(C)CC(=O)c2sc(NC(=O)c3ccco3)nc2C1 | 20 | 2 | 5 | 12* | 0 | 0
CCOC(=O)c1ccc2nc(NC(=O)c3cccs3)sc2c1 | 4 | 3 | 5 | 12* | 0 | 4.8*
CCOC(=O)CSc1nc(-c2ccccc2)nc2c1oc1ccccc12 | 48* | 0 | 4 | -2 | 0 | -1
COc1ccc(C(CNC(=O)c2cccc(S(=O)(=O)NCc3ccccc3)c2)N2CCOCC2)cc1 (configuration not stated) | 5 | 0 | -1 | -2 | -1 | 0
Cc1ccc(-c2nnc(-c3ccccc3)c(-c3ccccc3)n2)cc1 | 3 | 0 | 2 | 0 | -1 | 0
CCCCOc1ccc(C(=O)NCCc2ccccc2)cc1 | 6 | 2 | 2 | 6 | 1.1* | 3
COC(=O)[C@H](CC(C)C)N(CCc1cn(Cc2ccccc2)nn1)S(=O)(=O)c1ccccc1Br | · | -1 | -2 | -3 | -1 | ·
CN(C)[C@H]1CCN(c2ccc3c(c2)O[C@@H]2CCN(C2)S3(=O)=O)C1 | · | 1 | 0 | 3 | 0 | ·
CNS(=O)(=O)c1cnccc1N1CCN(c2cccc(C(F)(F)F)c2)CC1 | 10 | -1 | -3 | -2 | -1 | 0
SMILES | AHR activator | DAX1 inh-1 | hcDAF12 agonist | hgDAF12 agonist | ssDAF12 agonist | DAX1 inh-2
COCCOc1ccc(C(F)(F)F)cc1NC(=O)c1ccc(C(F)(F)F)cc1 | 70* | 0 | -2 | 1 | 0 | 2
Cc1cc(/C=C2/NC(=O)N(Cc3ccccc3F)C2=O)c(C)n1C | 76* | 0 | -2 | 0 | 0 | 1
CCNC(=O)c1ccccc1-c1nc(-c2ccccc2)no1 | 0 | 0 | 0 | 1 | 0 | -1
O=C(Nc1ccc(C(=O)N2CCCCC2)cc1)[C@H]1O[C@@H](n2ccc(=O)[nH]c2=O)[C@H](O)[C@@H]1O | · | 3.7* | 1 | 1 | -1 | ·
COCCn1c(SCC(=O)N2CC(=O)Nc3ccccc32)nc2ccccc21 | 17 | 0 | 5.8* | 3 | 0 | 2
CCOC(=O)C1(CC2CC2)CCN(C(=O)c2ocnc2C)CC1 | 6 | 0 | 1 | 3 | 0 | 4.3*
CCOC(=O)C1=C(C)N=c2s/c(=C/c3ccc(OCC(=O)O)cc3)c(=O)n2C1c1ccc(OC)cc1OC (configuration not stated) | 1 | 1 | 0 | 1 | 1.8* | -1
Cn1cc(/C=N/NC(N)=S)c2ccccc21 | 15 | -1 | 2 | -1 | -2 | -1
CCNC(COC(=O)c1ccc([N+](=O)[O-])cc1)C1CCCCC1 (configuration not stated) | · | 0 | -1 | 1 | 0 | -1
N#Cc1ccc(C(=O)N/N=C/c2cn(CC(=O)O)c3ccccc23)c(F)c1 | 30 | 1 | 5.7* | 0 | 0 | 0
COc1ccc(-c2nc(-c3ccccc3)c(-c3cccs3)[nH]2)cc1OC | 81* | -1 | -2 | -3 | -2 | -1
CCc1ccc(Nc2ncc3c(n2)CC(C)(C)CC3=O)cc1 | 2 | 1 | 2 | 7 | -1 | 7.1*
CCOC(=O)c1cnc2c(-c3ccccc3)c(C)nn2c1N | 1 | 0 | -1 | 3 | -1 | 1
O=C(N/N=C/c1ccc(OC(=O)c2ccccc2Br)cc1)c1ccccn1 | 22 | 5.8* | 5 | 10 | 0 | 1
Cc1cc(-c2nn3c(C)nnc3s2)ccc1NC(=O)C(C)(C)C | 32 | 3 | 5 | 12* | 0 | 1
Cc1ccc(C(=O)ONC(=O)c2ccc(Cl)cc2)cc1[N+](=O)[O-] | 55* | 1 | -2 | -1 | -1 | 2
CN1OC[C@@H]2CN(S(=O)(=O)c3cc(Cl)cc(Cl)c3)[C@H](c3ccc(-c4ccc(C#N)cc4)cc3)C[C@@H]21 | · | 0 | -1 | -1 | -1 | ·
Cc1ccc(-c2nc3cc(C)c(Br)c(C)n3c2Cc2ccsc2)cc1 | · | 3.7* | 5 | 9 | 1.5* | ·
Cc1ccc(Nc2nc(Nc3ccc(C)cc3)nc(SC3=NCCS3)n2)cc1 | 60* | 0 | -1 | 1 | -1 | -1
CC1CCCCN1S(=O)(=O)c1cc2c(=O)nc3ccccn3c2cc1Cl (configuration not stated) | · | 0 | -4 | 0 | -1 | ·
COc1ccccc1CC(=O)Nc1cc(OC)c(NC(=O)c2ccccc2)cc1OC | 19 | -1 | -4 | -2 | -2 | -1
Cc1ccc(C)c(OCCCC(=O)NC2CCCCC2)c1 | 0 | 0 | 0 | 2 | -2 | 2
c1ccc(-c2nc(NCCCn3ccnc3)c3oc4ccccc4c3n2)cc1 | 82* | -2 | 3 | -1 | -1 | -1
Cc1cc(-c2onc3ccc(Cl)cc23)ccc1O | 5 | 0 | 6.2* | 7 | 0 | 0
CCN(CC)c1ncnc2c1[nH]c1ccccc12 | 65* | -2 | -1 | -1 | -1 | -2

High-throughput results (PubChem BioAssay)
